# Data published in PMC5540273 (PLoS ONE, 2017).
# What was measured:
# Conditions in all cases: concentration: 1 μM, replicates: in singlicate; n = 1
# [1] = test system: T1, PRKR
# T1 construct: gene EIF2AK2
# [2] = test system: PRKX
# [3] = test system: PRP4
# [4] = test system: T2, PYK2
# T2 construct: gene PTK2B
# [5] = test system: QSK
# [6] = test system: RAF1
# [7] = test system: RET
# [8] = test system: RIOK1
# [9] = test system: RIOK2
# [10] = test system: RIOK3
# [11] = test system: RIPK1
# [12] = test system: RIPK2
# [13] = test system: RIPK4
# [14] = test system: RIPK5
# [15] = test system: ROCK1
# [16] = test system: ROCK2
# [17] = test system: ROS1
# [18] = test system: RPS6KA4(Kin.Dom.1-N-terminal)
# [19] = test system: RPS6KA4(Kin.Dom.2-C-terminal)
# [20] = test system: RPS6KA5(Kin.Dom.1-N-terminal)
# 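Further: KINOMEscan kinase panel screen.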
SMILES,%Inh [1],%Inh [2],%Inh [3],%Inh [4],%Inh [5],%Inh [6],%Inh [7],%Inh [8],%Inh [9],%Inh [10],%Inh [11],%Inh [12],%Inh [13],%Inh [14],%Inh [15],%Inh [16],%Inh [17],%Inh [18],%Inh [19],%Inh [20]
O=C(NCCCN1CCCC1=O)c1cnc(NCc2cc(Cl)ccc2Cl)nc1NC1CCNCC1,0%,0%,2%,0%,0%,0%,8%,0%,0%,8%,0%,0%,0%,0%,0%,0%,0%,15%,0%,0%
Fc1cccc(COc2ccc(Nc3ncnc4nn5ccccc5c34)cc2Cl)c1 [GW689066],0%,2%,0%,0%,0%,4%,0%,20%,0%,0%,0%,0%,0%,0%,40%,33%,1%,17%,0%,0%
CCc1nc(-c2cccc(N(C)S(=O)(=O)c3ccccc3)c2)c(-c2ccnc(Nc3ccc(N4CCN(C(C)=O)CC4)nc3)n2)s1 [GSK1645895],17%,23%,16%,0%,1%,18%,0%,17%,5%,15%,0%,90%,18%,10%,0%,0%,0%,0%,0%,0%
FC(F)(F)c1ccc(-c2nn3ncccc3c2-c2ccnc(Nc3cccc(C(F)(F)F)c3)n2)cc1 [GW828205],0%,0%,0%,1%,0%,0%,0%,26%,0%,25%,0%,0%,0%,0%,0%,0%,0%,16%,0%,0%
O=C(CCO)NCCn1ccc2ncnc(Nc3ccc(Oc4cccc(C(F)(F)F)c4)c(Cl)c3)c21,0%,0%,8%,0%,0%,0%,0%,0%,0%,0%,0%,7%,0%,0%,0%,0%,0%,18%,0%,3%
COC(=O)c1cccc(NC(=O)NCCNc2ccnc(Nc3ccc(F)cc3)n2)c1 [GSK1379883],0%,4%,46%,0%,0%,11%,0%,23%,0%,31%,22%,0%,2%,0%,25%,5%,17%,23%,0%,22%
CCCc1ccc(S(=O)(=O)NC2CCN(c3ccnc(Nc4ccc(OC)cc4)n3)C2)cc1 (stereo not drawn) [GSK1379737],0%,0%,60%,10%,0%,0%,28%,0%,0%,0%,0%,0%,0%,0%,12%,28%,5%,4%,0%,0%
CN1c2ccc(-c3ccc(C(=O)NCCO)cc3)cc2-c2[nH]ncc2S1(=O)=O,1%,0%,0%,6%,5%,0%,13%,30%,22%,17%,1%,13%,0%,27%,0%,41%,8%,25%,49%,0%
OCCOCCn1ccc2ncnc(Nc3ccc(Oc4cccc(Cl)c4)c(Cl)c3)c21,0%,3%,9%,0%,0%,5%,0%,0%,0%,0%,0%,48%,0%,0%,0%,0%,0%,17%,0%,0%
O=C(Nc1ccccc1)Nc1ccc(Oc2ccc3nccn3n2)cc1,0%,0%,0%,0%,0%,31%,0%,49%,0%,0%,11%,88%,0%,0%,0%,0%,0%,50%,0%,0%
Fc1ccc(-c2ncn(CCCNCc3ccccc3)c2-c2ccncc2)cc1,0%,0%,17%,1%,1%,0%,18%,0%,11%,28%,9%,0%,29%,26%,27%,32%,0%,0%,32%,0%
O=C(c1ccc(-c2cc(-c3c[nH]nc3-c3ccccn3)ccn2)cc1)N1CCCC1 [GW792479],4%,0%,12%,7%,0%,43%,5%,10%,0%,19%,1%,9%,5%,0%,0%,0%,0%,13%,0%,0%
C[C@H]1CC[C@@H](C(=O)Nc2ccccc2)CN1c1cc(-c2ccc3c(N)n[nH]c3c2)nc(N)n1 [GSK2283293],0%,8%,2%,20%,10%,6%,0%,42%,8%,31%,0%,0%,6%,0%,9%,18%,0%,6%,0%,12%
N#Cc1ccc(Oc2ccc(Nc3ncnc4cc[nH]c34)cc2Cl)cc1,0%,7%,0%,10%,0%,0%,19%,21%,8%,1%,2%,26%,0%,6%,2%,0%,0%,0%,8%,20%
COc1ccc(-c2oc3ncnc(N)c3c2-c2ccc(OC)cc2)cc1 [SB-589132],0%,3%,64%,7%,6%,44%,11%,0%,0%,0%,2%,28%,1%,0%,41%,0%,0%,0%,0%,0%
